Measurements from PubChem BioAssay AID1259421 (Broad Institute, 2018).
Several values for one entry are separate records, joined by “and”; a condition that tells them apart may be missing. Equal values may be shown once. About 610 (9.5%) of roughly 6,400 compounds were called active. Rule as the data show it: active = activity change below about -70%; inconclusive = no clear call, values can overlap the other calls; inactive = above that. What follows is part of a selection rich in actives, with near analogues and random picks from the rest. A structure can be active in one record and inactive in another.

test: Toxoplasma gondii ME49Luc growth in HeLa cells, luciferase, no IFN-y, primary screen (AID 1259421); details: T. gondii ME49Luc in HeLa, 72 h, stronger effect = lower value, concentration not given here

SMILES	activity change, negative = inhibition
O=C(Nc1ccncc1)c1cc([N+](=O)[O-])ccc1Cl	-81.1% (active) and -86.9% (active)
CC(C)(C)n1nc(-c2cccc3ccccc23)c2c(N)ncnc21	-64.8% (inactive) and -76.3% (active)
CCN(CC)CCNC(=O)c1ccc(I)cc1	11.1% (inactive)
O=C(O)C1[O][Sb]2([O][Sb]34[O]C(C(=O)O)C([O]3)C(C(O)CO)[O]4)[O]C(C(O)CO)C1[O]2 (stereo not drawn)	-75.8% (active)
CO[C@@H]1[C@@H](O[C@@H]2O[C@H](C)[C@@H](O[C@H]3C[C@@](C)(OC(=O)CC(C)C)[C@@H](O)[C@H](C)O3)[C@H](N(C)C)[C@H]2O)[C@@H](CC=O)C[C@@H](C)[C@@H](O)/C=C/C=C/C[C@@H](C)OC(=O)C[C@H]1OC(C)=O	-10.6% (inactive)
O=C1Cc2c([nH]c3ccc([N+](=O)[O-])cc23)-c2ccccc2N1	-78% (active)
Nc1ncnc2c1ncn2[C@@H]1O[C@H](CO)[C@@H](O)[C@@H]1O	-51.5% (inactive)
O=C1C(c2c(O)[nH]c3ccccc23)=Nc2ccccc21	-5.14% (inactive)
CNC(=O)[C@H]1O[C@@H](n2cnc3c(NCc4cccc(I)c4)nc(Cl)nc32)[C@H](O)[C@@H]1O	-25.8% (inactive)
O=C(O)Cc1ccc(OCCNC[C@H](O)c2ccccc2)cc1	15.6% (inactive) and 5.18% (inactive)
COC(=O)N[C@H](C(=O)N1CC2(CC2)C[C@H]1c1ncc(-c2ccc3c(c2)C(F)(F)c2cc(-c4ccc5nc([C@@H]6[C@H]7CC[C@H](C7)N6C(=O)[C@@H](NC(=O)OC)C(C)C)[nH]c5c4)ccc2-3)[nH]1)C(C)C	-11.8% (inactive)
COc1ccc(C2(O)CCC(N3CC[C@@H](NC(=O)CNC(=O)c4cccc(C(F)(F)F)c4)C3)CC2)cn1 (stereo partly drawn)	4.89% (inactive)
CC(=O)OC1CCC2C3CCc4cc(O)ccc4C3CCC12C (stereo not drawn)	1.9% (inactive)
Cc1cc(C)c(N(Cc2ccccc2)S(=O)(=O)c2ccc(OCCNC(=O)c3cc4ccccc4o3)cc2)c(C(=O)NO)c1	-49.7% (inactive)
CCCCC[C@H](O)/C=C/[C@@H]1[C@H]2C/C(=C/CCCC(=O)O)O[C@H]2C[C@H]1O	13.9% (inactive)
NC1=N[C@H]2[C@H](CS[C@H]2CCCCC(=O)O)N1	20.2% (inactive)
NCCCCN=C(N)N	12.5% (inactive)
CCCCCCCC/C=C/CCCCCCCC(=O)NC(CO)Cc1ccc(O)cc1 (stereo not drawn)	6.19% (inactive)
Nc1nc(=S)c2[nH]cnc2[nH]1	-77.5% (active)
CCCCOC(=O)c1cc2c(cn1)[nH]c1ccccc12	42.7% (inactive) and 253% (inactive)
Cn1cc(C2=C(c3ccc(Cl)cc3Cl)C(=O)NC2=O)c2ccccc21	-12.4% (inactive) and -8.86% (inactive)
O=C(O)c1ccc(-c2c[nH]c3ncc(-c4ccccc4)cc23)cc1C1CCCC1	-82.2% (active)
Nc1ccc(-c2ccc3ncc4ccc(=O)n(-c5cccc(C(F)(F)F)c5)c4c3c2)cn1	-76.7% (active)
Cc1cc(OCC(=O)O)cc(C)c1Cc1ccc(O)c(C(C)C)c1	1.47% (inactive)
Cc1nccn1CC1CCC2C(C1=O)c1ccccc1N2C (stereo not drawn)	8.1% (inactive)

SMILES	activity change, negative = inhibition
COc1ccccc1OC(=O)C(C)c1ccc(CC(C)C)cc1 (stereo not drawn)	-39.2% (inactive)
O=C(O)CC/C=C/CC1COC(c2ccccc2Cl)OC1c1ccccc1O (stereo not drawn)	11.4% (inactive)
OCc1cncc(F)c1	11.3% (inactive)
O=C(Nc1ncc(SCCN2CCCC2)s1)[C@]1(c2ccc(S(=O)(=O)C3CC3)cc2)C[C@H]1C1CCCCC1	-76.3% (active) and -62.6% (inactive)
N=C1CCCN1Cc1[nH]c(=O)[nH]c(=O)c1Cl	3.86% (inactive)
O=C(O)CCc1c[nH]c2ccccc12	16.9% (inactive)
CCCc1c(OCC(O)COc2ccc3c(=O)cc(C(=O)O)oc3c2CCC)ccc(C(C)=O)c1O (stereo not drawn)	10.3% (inactive) and -5.08% (inactive)
COc1cc2ncnc(Nc3ccc(Oc4ccccc4)cc3)c2cc1OC	2.86% (inactive)
CCCCC/C=C\C[C@@H](O)/C=C/C=C/C=C\[C@@H](O)CCCC(=O)O	7.41% (inactive)
CC(=O)NS(=O)(=O)c1ccc(NC(=O)c2ccccc2C(=O)O)cc1	1.07% (inactive)
OCCN1CCN(CCCN2c3ccccc3Sc3ccc(Cl)cc32)CC1	-81% (active)
C=CCNC(=O)c1cc([N+](=O)[O-])cc2c(=O)[nH]c(Nc3ccc(Cl)c(Cl)c3)nc12	3.13% (inactive) and -6.94% (inactive)
CC(=O)OCC(=O)[C@@]1(O)CCC2C3C[C@H](C)C4=CC(=O)C=CC4(C)C3[C@@H](O)CC21C (stereo partly drawn)	-6.72% (inactive)
CCCCCCNC(=O)n1cc(F)c(=O)[nH]c1=O	-97.3% (active)
COc1cc(Nc2ncc(F)c(Nc3ccc4c(n3)NC(=O)C(C)(C)O4)n2)cc(OC)c1OC	-51.7% (inactive) and -21% (inactive)
O=C(Nc1ccccc1)c1ccccc1O	110% (inactive) and 0.394% (inactive)
CC(=O)[C@H]1CCC2C3CC=C4C[C@@H](O)CC[C@]4(C)C3CC[C@@]21C (stereo partly drawn)	1.09% (inactive)
c1ccc(-c2cc3ccccc3[nH]2)cc1	106% (inactive)
O=C(CCCN1CCC(O)(c2ccc(Cl)cc2)CC1)c1ccc(F)cc1	7.06% (inactive) and 15.9% (inactive)
Cn1cc(C2=C(c3cn(CCCSC(=N)N)c4ccccc34)C(=O)NC2=O)c2ccccc21	-58% (inactive) and -88.3% (active)
Cc1cn([C@@H]2C[C@@H](O)[C@H](CO)O2)c(=O)[nH]c1=O	-2.77% (inactive)
N#Cc1ncccn1	3.94% (inactive)
CCCCCCCCCCCCCCOS(=O)(=O)O	8.96% (inactive)
C[C@@]1(c2nc3c(C(N)=O)cccc3[nH]2)CCCN1	0.526% (inactive)
Nc1[nH]nc2nc3ccccc3nc12	19.2% (inactive)

SMILES	activity change, negative = inhibition
Cc1cn([C@H]2C[C@H](N=[N+]=[N-])[C@@H](CO)O2)c(=O)[nH]c1=O	-81.6% (active)
CC(C)C[C@H](NC(=O)[C@@H](O)[C@H](N)Cc1ccccc1)C(=O)O	-0.518% (inactive) and 15% (inactive)
O=Cc1ccc(CO)o1	3.95% (inactive)
COc1cc2nccc(Oc3ccc(NC(=O)Nc4ccc(F)cc4F)c(F)c3)c2cc1OC	-38.1% (inactive)
CC(C)(C)OC(=O)N[C@H]1CCCCC/C=C\[C@@H]2C[C@@]2(C(=O)NS(=O)(=O)C2CC2)NC(=O)[C@@H]2C[C@@H](OC(=O)N3Cc4cccc(F)c4C3)CN2C1=O	19.7% (inactive)
Cc1nc(Cn2cnc3c2c(=O)n(C)c(=O)n3C)no1	8.05% (inactive)
Cn1cc(-c2[nH]c3cc(NC(=O)[C@H](N)C4CCCCC4)cc4c3c2C=NNC4=O)cn1	-91.8% (active) and -59.2% (inactive)
NC(CC(=O)Nc1ccc(Oc2cc(F)c(F)cc2Br)cc1)C(=O)O (stereo not drawn)	0.0757% (inactive)
CN=C(NC)NCc1ccc(OC)cc1	0.956% (inactive)
CC(=O)OCC(=O)[C@@]1(OC(C)=O)[C@@H](C)CC2C3C[C@H](F)C4=CC(=O)C=C[C@]4(C)[C@@]3(F)[C@@H](O)C[C@@]21C (stereo partly drawn)	-5.04% (inactive) and -3.76% (inactive)
O=P(O)(O)OC(CO)CO	38% (inactive)
O=C(O)COCCN1CCN([C@H](c2ccccc2)c2ccc(Cl)cc2)CC1	-64.2% (inactive)
CNC(=O)c1ccc(-c2cnc3ncc(Cc4ccc5ncccc5c4)n3n2)cc1F	-3.07% (inactive)
CC(C)OC(=O)c1cc2c(OCC(O)CNC(C)(C)C)cccc2[nH]1 (stereo not drawn)	5.25% (inactive) and 2.42% (inactive)
CCOC(=O)C(C)Oc1cccc2c(=O)n(CC(=O)Nc3ccc4c(c3)OCCO4)ccc12 (stereo not drawn)	14.7% (inactive)
Cc1cccc(Oc2cnc(=O)[nH]c2)c1	9.21% (inactive)
Cc1cccn2c(=O)c(-c3nn[nH]n3)cnc12	0.433% (inactive)
Nc1nc(Cl)nc2c1ncn2[C@@H]1O[C@H](CO)[C@@H](O)[C@@H]1F	-81.3% (active)
CC1OC(OCC2OC(Oc3c(-c4ccc(O)c(O)c4)oc4cc(O)cc(O)c4c3=O)C(O)C(O)C2O)C(O)C(O)C1O (stereo not drawn)	-9.9% (inactive)
C=CCOC(Cn1ccnc1)c1ccc(Cl)cc1Cl (stereo not drawn)	26.1% (inactive) and 17.1% (inactive)
CCCCc1nc2ccn(CC(=O)N(C)C)c(=O)c2n1Cc1ccc(-c2ccccc2-c2nn[nH]n2)cc1	18.6% (inactive) and -0.527% (inactive)
Cc1ccc2c(c1)C(=O)C1(O)CCN(c3ccccc3)C1=N2 (stereo not drawn)	12.8% (inactive)
CC1CC2C3CC(F)C4=CC(=O)C=CC4(C)C3(F)C(O)CC2(C)C1(CC(=O)CO)C(=O)SCF (stereo not drawn)	-4.39% (inactive)
